Assay results as given in PubChem BioAssay (NCATS).
Values joined by “and” are separate entries in the source; they are usually repeats but may differ in a detail not shown here. Equal entries are not always repeated. Inconclusive results are not listed. Active and inactive are the calls of the source. Unless noted, the call rests on the fitted dose curve; in most records, active means well fitted curve in the direction sought with a large enough effect; inconclusive means small, poorly fitted or top-dose-only effect, or another doubt; inactive means no such curve, though single readings can be large; an effect the other way counts as inactive or inconclusive.

Experiments:
[1] = molecular target: Cytochrome P450 1A2 (Homo sapiens) (UniProt P05177); assay: p450-cyp1a2 (AID 410; calls by dose curve;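 further: -100% = full effect of reference inhibitor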)
Chain of Cytochrome P450 1A2 (Homo sapiens) (P05177 whole entry, looked up): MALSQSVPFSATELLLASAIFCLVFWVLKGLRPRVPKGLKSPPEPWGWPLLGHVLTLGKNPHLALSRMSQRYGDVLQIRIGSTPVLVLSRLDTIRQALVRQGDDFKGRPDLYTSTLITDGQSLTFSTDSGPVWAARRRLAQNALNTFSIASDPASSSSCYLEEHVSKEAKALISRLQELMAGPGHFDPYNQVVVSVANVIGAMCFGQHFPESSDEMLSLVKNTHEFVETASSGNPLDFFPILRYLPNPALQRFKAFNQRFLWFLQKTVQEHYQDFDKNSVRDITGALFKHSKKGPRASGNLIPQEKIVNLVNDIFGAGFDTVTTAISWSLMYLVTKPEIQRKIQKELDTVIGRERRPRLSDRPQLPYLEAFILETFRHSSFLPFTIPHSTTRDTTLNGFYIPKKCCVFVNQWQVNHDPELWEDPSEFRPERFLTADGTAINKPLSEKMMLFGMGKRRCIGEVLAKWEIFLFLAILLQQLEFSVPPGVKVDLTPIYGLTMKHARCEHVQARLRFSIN
Procedure, shortened: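 20nM CYP1A2 with 100uM Luciferin-ME (at Km) in 100mM KPO4; compound preincubated 10 min, NADPH regeneration added, 60 min at room temperature. Luciferin quantified by luminescence after detection reagent; normalized to 57 uM furafylline.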

[2] = molecular target: Glucocorticoid receptor (Homo sapiens) (UniProt P04150); assay: GR-GFP Redistribution (AID 450;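 active means compounds whose dose series gives a full or clear partial fitted curve of increased nuclear translocation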; further: potency means the concentration at half of the fitted maximal effect); settings: U2OS GR-GFP nuclear translocation, laser cytometry, 2 h
Chain of Glucocorticoid receptor (Homo sapiens) (P04150 whole entry, looked up, the tested form may be a part): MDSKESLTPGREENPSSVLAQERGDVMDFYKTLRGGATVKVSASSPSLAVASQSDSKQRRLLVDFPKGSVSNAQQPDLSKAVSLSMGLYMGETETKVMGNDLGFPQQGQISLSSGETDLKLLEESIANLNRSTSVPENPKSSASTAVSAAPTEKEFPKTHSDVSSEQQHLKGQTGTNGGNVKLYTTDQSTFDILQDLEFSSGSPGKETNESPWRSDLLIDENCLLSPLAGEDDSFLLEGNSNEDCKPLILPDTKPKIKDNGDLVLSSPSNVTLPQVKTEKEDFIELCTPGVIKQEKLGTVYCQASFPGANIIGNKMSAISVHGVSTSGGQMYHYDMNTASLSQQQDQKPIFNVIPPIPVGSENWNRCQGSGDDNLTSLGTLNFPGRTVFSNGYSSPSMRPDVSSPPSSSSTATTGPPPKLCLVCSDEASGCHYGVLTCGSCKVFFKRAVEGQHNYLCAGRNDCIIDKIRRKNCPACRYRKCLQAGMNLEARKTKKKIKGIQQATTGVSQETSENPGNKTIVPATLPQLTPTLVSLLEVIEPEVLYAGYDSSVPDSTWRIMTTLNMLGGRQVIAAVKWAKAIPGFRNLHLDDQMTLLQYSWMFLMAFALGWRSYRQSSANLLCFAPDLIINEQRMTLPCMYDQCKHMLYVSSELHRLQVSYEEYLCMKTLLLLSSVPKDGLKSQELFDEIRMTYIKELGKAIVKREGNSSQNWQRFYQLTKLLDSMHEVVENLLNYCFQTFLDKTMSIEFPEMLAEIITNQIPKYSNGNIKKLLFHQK

[3] = molecular target: Glucocorticoid receptor (Homo sapiens) (UniProt P04150); assay: GR-EFC Redistribution (AID 451; calls by dose curve; further: potency means the concentration at half of the fitted maximal effect); settings: CHO-K1 GR-EFC translocation, beta-gal luminescence, 2 h
Procedure, shortened: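 CHO-K1 cells stably expressing nuclear-localized β-gal enzyme acceptor and GR fused C-terminally to the enzyme donor fragment; ligand-driven nuclear translocation restores β-gal by complementation. Compounds titrated up to 46 uM final, 2 h at 37 °C; luminescence read.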

[4] = molecular target: Mitogen-activated protein kinase 10 (Mus musculus) (UniProt Q61831); assay: JNK3 AlphaScreen Assay (AID 530; active means well fitted curve in either direction with a large enough effect, not every such curve was filed as active;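 further: kinase came from lysate of stimulated human HepG2 cells; signal reports phosphorylation of biotinylated GST-cJun 1-79 at Ser73 with 10 µM ATP; on the % scale 0 is the no-effect control and ±100 the full control effect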)
Procedure, shortened: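 Inhibitors reduce antibody binding to phosphorylated biotin-cJun, lowering AlphaScreen luminescence. Lysates from HepG2 cells pre-activated by IL-1beta plus TNF-alpha supplied JNK3; compounds were titrated.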

[5] = qHTS Assay for Lipid Storage Modulators (AID 1519; calls by dose curve); settings: Drosophila S3 cells, BODIPY lipid droplet/cell ratio, laser cytometry, cells loaded with oleic acid
Procedure, shortened: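 Cells seeded at 5,000 per well were treated with compounds over a concentration series and loaded with oleic acid (400 uM, as added). Lipid droplet fluorescence (488 nm excitation, 500-530 nm channel) was read by laser-scanning cytometry and normalized to 20 uM Triacsin C.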

[6] = molecular target: Ubiquitin carboxyl-terminal hydrolase 1 (Homo sapiens) (UniProt O94782); assay: Inhibitors of USP1/UAF1: Pilot qHTS (AID 504865);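 further: rhodamine fluorescence freed from ubiquitin-rhodamine substrate followed over time; top concentration of the series differs between compounds; on the % scale 0 is the no-effect control and ±100 the full control effect; nearly all actives have a fitted effect of over 35% in size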
Chain of Ubiquitin carboxyl-terminal hydrolase 1 (Homo sapiens) (O94782 whole entry, looked up): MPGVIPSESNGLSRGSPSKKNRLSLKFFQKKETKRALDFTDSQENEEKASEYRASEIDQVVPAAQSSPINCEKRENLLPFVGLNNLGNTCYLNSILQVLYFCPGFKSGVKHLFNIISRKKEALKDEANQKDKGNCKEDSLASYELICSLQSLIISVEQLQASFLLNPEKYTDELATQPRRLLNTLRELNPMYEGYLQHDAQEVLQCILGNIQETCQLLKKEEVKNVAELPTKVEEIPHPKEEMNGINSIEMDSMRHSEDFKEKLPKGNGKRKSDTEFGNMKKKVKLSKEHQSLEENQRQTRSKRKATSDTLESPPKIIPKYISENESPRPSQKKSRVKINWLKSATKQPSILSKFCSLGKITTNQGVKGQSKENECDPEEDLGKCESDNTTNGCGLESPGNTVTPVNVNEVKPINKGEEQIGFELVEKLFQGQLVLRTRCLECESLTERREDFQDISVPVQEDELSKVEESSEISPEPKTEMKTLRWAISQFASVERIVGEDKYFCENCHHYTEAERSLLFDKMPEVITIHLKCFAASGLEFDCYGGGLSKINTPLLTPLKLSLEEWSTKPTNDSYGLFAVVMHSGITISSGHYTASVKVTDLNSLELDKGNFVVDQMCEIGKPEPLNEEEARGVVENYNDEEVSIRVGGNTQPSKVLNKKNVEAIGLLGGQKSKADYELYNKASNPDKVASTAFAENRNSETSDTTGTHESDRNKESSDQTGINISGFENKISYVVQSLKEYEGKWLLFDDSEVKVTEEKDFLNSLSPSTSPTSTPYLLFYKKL
Procedure, shortened: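 Enzyme-free wells gave the negative control, while test wells held 1nM USP1/UAF1 preincubated with compound for 15 min at room temperature. Ub-Rho at 150nM final started the reaction, and fluorescence at 480/540 nm was recorded kinetically.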

[7] = molecular target: DNA dC->dU-editing enzyme APOBEC-3G (Homo sapiens) (UniProt Q9HC16); assay: qHTS for inhibitors of Vif-A3G interactions: Validation (AID 588379); further: 0% is about no effect
Chain of DNA dC->dU-editing enzyme APOBEC-3G (Homo sapiens) (Q9HC16 whole entry, looked up): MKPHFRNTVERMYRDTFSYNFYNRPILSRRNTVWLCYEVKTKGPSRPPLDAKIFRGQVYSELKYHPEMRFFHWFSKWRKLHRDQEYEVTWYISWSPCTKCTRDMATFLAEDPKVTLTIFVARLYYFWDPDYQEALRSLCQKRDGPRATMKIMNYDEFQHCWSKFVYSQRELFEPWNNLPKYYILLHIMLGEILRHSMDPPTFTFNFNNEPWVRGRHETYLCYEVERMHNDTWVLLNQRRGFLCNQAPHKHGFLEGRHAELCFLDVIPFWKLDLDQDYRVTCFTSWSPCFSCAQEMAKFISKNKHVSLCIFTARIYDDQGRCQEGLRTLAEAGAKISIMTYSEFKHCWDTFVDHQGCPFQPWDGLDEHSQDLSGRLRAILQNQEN
Procedure, shortened: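 HeLa cells stably expressing Vif and A3G-eYFP, 700 cells/well, incubated overnight at 37 deg C, then exposed to compound overnight at 37 deg C. Inhibition of Vif-mediated degradation read as increased yellow fluorescence (Ex 488/Em 500-530) by laser-scanning cytometry.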

[8] = system: Zika virus NS2B-NS3 protease; assay: Primary screen GU AMC qHTS for Zika virus inhibitors (AID 1347154);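 further: 0% = no-inhibitor control and -100% = no-enzyme control; nearly all actives have a fitted effect of over 70% in size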
Procedure, shortened: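 Unlinked Zika NS2B hydrophilic domain/NS3 protease domain noncovalent complex (25 nM final) in 10 mM Tris-HCl pH 8.0, 0.01% Tween 20, with AMC peptide substrate. Fluorescence (ex 340, em 450 nm) change over 15 min, room temperature; percent inhibition fitted to 4-parameter Hill equation.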

[9] = Primary qHTS for small molecule stabilizers of the endoplasmic reticulum resident proteome: Secreted ER Calcium Modulated Protein (SERCaMP) assay (AID 1508630); further: on the % scale 0 is the no-effect control and ±100 the full control effect
Procedure, shortened: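 GLuc-SERCaMP-expressing SH-SY5Y cells, pretreated 16 h with compound, are challenged with thapsigargin to empty ER calcium stores; after 4 h, coelenterazine is added directly to the medium and luminescence is imaged.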

[10] = NFAT Signaling Pathway (AID 444; active means well fitted curve in either direction with a large enough effect, not every such curve was filed as active;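 further: carbachol stimulus at about its EC50 of 1 µM final; on the % scale 0 is the no-effect control and ±100 the full control effect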); settings: Jurkat NFAT-bla M1, carbachol, beta-lactamase ratio, 5 h
Procedure, shortened: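 Jurkat cells carrying an NFAT-driven β-lactamase reporter and co-transfected muscarinic M1 receptor were treated with compound plus carbachol (1 uM final, an EC50 level) for 5 h at 37 °C. CCF4 loading followed for 1 h at RT; 460/530 nm ratio gave %activity.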

[11] = Stat Signaling Pathway (AID 446; active means well fitted curve in either direction with a large enough effect, not every such curve was filed as active;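 further: ME-180 cervical cancer cells given 40 pM IL-6 alongside compound; SIE-controlled beta-lactamase reporter measured as 460/530 nm FRET emission ratio; on the % scale 0 is the no-effect control and ±100 the full control effect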); settings: ME-180 SIE beta-lactamase reporter, IL-6 stimulated, 5 h
Procedure, shortened: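 Reporter line: ME-180 cervical carcinoma, SIE-beta-lactamase. Treatment: compound with 40 pM IL-6, 5 hrs, 37 C, in low-serum OPTI-MEM with 10 mM HEPES pH 7.3. Detection: 460/530 nm fluorescence.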

[12] = molecular target: 3',5'-cyclic-AMP phosphodiesterase 4B (Homo sapiens) (UniProt Q07343); assay: qHTS Assay for Inhibitors of PDE-IV (AID 607; active means well fitted activation curve with a large enough effect in the main read-out, with a control signal flat, not every such curve was filed as active; further: % of control where 0% means no effect)
Chain of 3',5'-cyclic-AMP phosphodiesterase 4B (Homo sapiens) (Q07343 whole entry, looked up): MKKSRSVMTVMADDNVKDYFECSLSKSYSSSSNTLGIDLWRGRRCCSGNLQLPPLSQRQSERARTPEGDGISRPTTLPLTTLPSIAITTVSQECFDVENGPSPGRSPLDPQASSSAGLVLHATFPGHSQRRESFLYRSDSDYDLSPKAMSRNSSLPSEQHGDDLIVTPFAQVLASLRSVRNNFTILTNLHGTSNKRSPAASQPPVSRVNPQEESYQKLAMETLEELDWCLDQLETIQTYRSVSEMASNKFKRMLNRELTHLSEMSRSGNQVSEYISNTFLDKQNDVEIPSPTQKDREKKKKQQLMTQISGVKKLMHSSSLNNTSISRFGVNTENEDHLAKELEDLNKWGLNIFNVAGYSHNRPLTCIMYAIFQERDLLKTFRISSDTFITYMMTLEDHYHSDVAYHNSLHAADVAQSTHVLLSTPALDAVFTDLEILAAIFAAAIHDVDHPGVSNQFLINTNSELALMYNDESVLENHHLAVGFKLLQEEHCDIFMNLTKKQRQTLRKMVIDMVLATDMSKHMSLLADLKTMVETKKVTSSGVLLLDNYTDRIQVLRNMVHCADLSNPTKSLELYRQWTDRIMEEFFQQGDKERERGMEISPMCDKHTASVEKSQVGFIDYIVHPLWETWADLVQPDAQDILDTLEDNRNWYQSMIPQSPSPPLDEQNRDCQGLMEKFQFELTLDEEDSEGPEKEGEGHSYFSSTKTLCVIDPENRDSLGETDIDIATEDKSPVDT
Procedure, shortened: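 Cell-based read-out of cAMP via a modified cyclic nucleotide-gated channel and membrane potential dye (535/590 nm) in HEK293 cells expressing PDE4 endogenously. Compounds tested up to 22.9 uM final; 100 uM RO 20-1724 reference.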

[13] = molecular target: Guanine nucleotide-binding protein G(i) subunit alpha-1 (Homo sapiens) (UniProt P63096); assay: qHTS Assay for Inhibitors of RGS12 GoLoco Motif Activity (Green Fluorophore) (AID 879);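 further: 0% = labeled peptide with Gαi1 and full inhibition = labeled peptide alone without protein; negative values mean loss of peptide binding seen as reduced polarization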
Chain of Guanine nucleotide-binding protein G(i) subunit alpha-1 (Homo sapiens) (P63096 whole entry, looked up): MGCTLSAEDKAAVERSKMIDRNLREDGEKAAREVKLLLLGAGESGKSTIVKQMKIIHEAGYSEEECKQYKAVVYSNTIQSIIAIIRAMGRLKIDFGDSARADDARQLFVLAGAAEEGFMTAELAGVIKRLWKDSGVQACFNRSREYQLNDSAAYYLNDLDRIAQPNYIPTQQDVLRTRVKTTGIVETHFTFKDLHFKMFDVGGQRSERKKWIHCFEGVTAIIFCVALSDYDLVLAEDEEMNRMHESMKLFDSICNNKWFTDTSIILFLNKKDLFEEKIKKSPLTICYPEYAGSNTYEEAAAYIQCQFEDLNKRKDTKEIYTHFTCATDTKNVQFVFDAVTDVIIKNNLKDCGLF
Procedure, shortened: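 Fluorescence polarization assay: 50 nM Gαi1 with 10 nM FITC-labeled RGS12 GoLoco peptide in 10 mM Tris pH 7.5, 150 mM NaCl, 0.1 mM GDP, 0.05% NP40, 10 min at room temperature with compound.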

[14] = qHTS Assay for Identification of Small Molecule Agonists for Thrombopoietin (TPO) Signaling Pathway (AID 917); further: on the % scale 0 is the no-effect control and ±100 the full control effect
Procedure, shortened: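 IL-3-dependent murine pro-B Ba/F3 cells, stably transfected with human TPO receptor and GpIIb-promoter luciferase, are incubated 24 hrs at 37 C with test compound and 26 pM TPO; luciferase signal is read after 10 min at room temperature.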

[15] = molecular target: Pyruvate kinase (Leishmania mexicana) (UniProt Q27686); assay: qHTS Validation Assay for Inhibitors of Leishmania Mexicana Pyruvate Kinase (AID 945);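 further: 0% = DMSO only neutral control wells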
Chain of Pyruvate kinase (Leishmania mexicana) (Q27686 2-499 E452W): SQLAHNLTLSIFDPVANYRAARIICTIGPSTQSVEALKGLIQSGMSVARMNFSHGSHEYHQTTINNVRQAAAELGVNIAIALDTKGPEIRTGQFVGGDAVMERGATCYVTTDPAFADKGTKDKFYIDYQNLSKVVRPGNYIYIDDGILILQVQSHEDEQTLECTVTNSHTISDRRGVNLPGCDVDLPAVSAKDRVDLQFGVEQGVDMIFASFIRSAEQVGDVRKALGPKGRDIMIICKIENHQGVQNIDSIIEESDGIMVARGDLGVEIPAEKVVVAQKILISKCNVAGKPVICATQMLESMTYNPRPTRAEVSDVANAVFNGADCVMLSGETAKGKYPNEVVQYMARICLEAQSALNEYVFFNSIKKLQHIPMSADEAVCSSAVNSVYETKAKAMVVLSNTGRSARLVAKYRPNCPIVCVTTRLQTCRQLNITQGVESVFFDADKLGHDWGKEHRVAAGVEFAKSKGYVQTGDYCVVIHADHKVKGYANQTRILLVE
Procedure, shortened: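 Compounds are tested as eight-point concentration series. Reactions contain 0.2 nM LmPYK E451W, 0.5 mM PEP, 0.1 mM ADP, 7 mM MgCl2 and 50 mM KCl at pH 7.2, run 1 h at room temperature, then read by PKLight luminescence.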

[16] = molecular target: Pyruvate kinase PKM (Homo sapiens) (UniProt P14618); assay: qHTS Assay for Activators of Human Muscle Pyruvate Kinase (AID 954; active means well fitted curve in the direction sought with a large enough effect, not every such curve was filed as active;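 further: 0% = uninhibited enzyme and -100% = no enzyme or full thiadiazolimine inhibition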)
Chain of Pyruvate kinase PKM (Homo sapiens) (P14618 whole entry, looked up): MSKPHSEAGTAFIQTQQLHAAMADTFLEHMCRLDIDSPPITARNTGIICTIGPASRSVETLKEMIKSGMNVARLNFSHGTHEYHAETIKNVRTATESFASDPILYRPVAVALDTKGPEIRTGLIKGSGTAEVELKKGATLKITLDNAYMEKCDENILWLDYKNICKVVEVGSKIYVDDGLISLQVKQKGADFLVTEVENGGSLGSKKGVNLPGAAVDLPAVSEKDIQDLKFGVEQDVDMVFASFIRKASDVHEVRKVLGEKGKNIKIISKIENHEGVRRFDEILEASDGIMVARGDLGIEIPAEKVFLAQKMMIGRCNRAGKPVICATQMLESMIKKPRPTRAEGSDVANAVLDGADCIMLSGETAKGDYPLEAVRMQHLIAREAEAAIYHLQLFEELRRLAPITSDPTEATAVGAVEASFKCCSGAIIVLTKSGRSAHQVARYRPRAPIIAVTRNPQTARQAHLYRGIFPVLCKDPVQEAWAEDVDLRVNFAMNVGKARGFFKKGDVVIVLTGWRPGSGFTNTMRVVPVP
Procedure, shortened: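 Human PKM2 activity is measured as ATP generation, detected by luciferase-coupled luminescence. The enzyme (0.1 nM) acts on 0.5 mM PEP and 0.1 mM ADP for 1 h at ambient temperature; data are normalized to uninhibited and full-inhibition wells.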

[17] = molecular target: Alpha-galactosidase A (Homo sapiens) (UniProt P06280); assay: Counterscreen for Glucocerebrosidase Inhibitors: qHTS Assay for Human alpha-Galactosidase at pH 4.5 (AID 992); further: 0% is about no effect
Chain of Alpha-galactosidase A (Homo sapiens) (P06280 whole entry, looked up): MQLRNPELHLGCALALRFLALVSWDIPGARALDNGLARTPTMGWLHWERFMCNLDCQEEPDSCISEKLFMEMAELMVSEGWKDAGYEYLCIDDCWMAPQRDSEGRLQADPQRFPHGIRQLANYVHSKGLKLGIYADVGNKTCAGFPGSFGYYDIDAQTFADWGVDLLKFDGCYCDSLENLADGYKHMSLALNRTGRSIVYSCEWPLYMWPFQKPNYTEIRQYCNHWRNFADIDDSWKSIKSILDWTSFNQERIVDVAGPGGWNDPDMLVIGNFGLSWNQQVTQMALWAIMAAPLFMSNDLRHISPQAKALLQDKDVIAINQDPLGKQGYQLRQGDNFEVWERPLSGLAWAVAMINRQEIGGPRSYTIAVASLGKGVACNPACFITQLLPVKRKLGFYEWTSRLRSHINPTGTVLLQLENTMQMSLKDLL
Procedure, shortened: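 Quantitative HTS: compounds tested from 0.7 nM up to 77 uM against 2 nM enzyme with 80 uM 4-MU alpha-D-galactopyranoside. The 20 min room-temperature reaction is stopped with 1M NaOH/1M glycine, pH 10.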

[18] = molecular target: alpha-glucosidase (Oryza sativa, rice) (UniProt Q653V4); assay: Counterscreen for Glucocerebrosidase Inhibitors: qHTS Assay for Rice alpha-Glucosidase at pH 5.0 (AID 997);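 further: 0% = full activity with enzyme and -100% = basal without enzyme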
Procedure, shortened: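 Rice alpha-glucosidase (4 nM final) with 400 uM 4-methylumbelliferyl-alpha-D-glucopyranoside in citrate buffer pH 5.0, 20 min at room temperature, stopped at pH 10; fluorescence 365/440 nm, compounds 0.7 nM–77 uM, AC50 from Hill fits.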

[19] = AP1 Signaling Pathway (AID 357; active means well fitted curve in either direction with a large enough effect, not every such curve was filed as active); settings: ME-180 (cervical carcinoma) AP-1-bla reporter, EGF-induced, beta-lactamase ratio, 5 h; at 38 µM (top of the series)
Procedure, shortened: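 Titration-series screen for positive or negative modulators of EC50 EGF-induced signaling in ME-180 cells carrying an AP-1-driven beta-lactamase reporter. After 5 hours at 37 degrees Celsius, CCF4 460nm/530nm emission ratio gave %Activity; AC50 values derived.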

[20] = measured here: cell count channel max response
[21] = measured here: lipid channel max response

C[C@H](NC[C@H](O)CP(=O)(O)Cc1ccccc1)c1ccc(Cl)c(Cl)c1
0.952%: max response [5, 20]
inactive: Potency [1] | Potency [2] > 46 µM | Potency [3] > 46 µM | Potency [4] | activity change, negative = inhibition ([5]; at 57.5 µM (top of the series)) 2.58% | Potency [6] | Potency [7] | Potency [8] | Potency [9]
5.21%: max response [5, 21]

CC(C)NC[C@@H](O)COc1ccc(CCOCC2CC2)cc1
2.99% and 8.52%: max response [5, 20]
-0.358% and 14.4%: max response [5, 21]
inactive: activity change, negative = inhibition ([10]; at 17.2 µM (top of the series)) -13.9% | activity change, negative = inhibition ([10]; at 38 µM (top of the series)) 5.51% | activity, negative = inhibition ([11]; at 17.2 µM (top of the series)) 9.37% | activity, negative = inhibition ([11]; at 38 µM (top of the series)) 21.1% | Potency [2] > 46 µM and > 20.6 µM | Potency [3] > 46 µM and > 20.6 µM | Potency [4] | Potency [12] | outcome [13] | Potency [14] | Potency [15] | outcome [16] | outcome [17] | outcome [18] | activity change, negative = inhibition ([5]; at 25.7 µM (top of the series)) -3.72% | activity change, negative = inhibition ([5]; at 57.5 µM (top of the series)) 3.94% | Potency [6] | Potency [7] | Potency [8] | Potency [9]

CC(N)=NCCC[C@H](N)C(=O)O
inactive: activity change, negative = inhibition [19] -5.19% | activity change, negative = inhibition ([10]; at 38 µM (top of the series)) 5.13% | activity, negative = inhibition ([11]; at 38 µM (top of the series)) -24.9% | Potency [2] > 46 µM | Potency [3] > 46 µM | Potency [4] | outcome [13] | Potency [14] | Potency [15] | outcome [16] | outcome [17] | outcome [18] | activity change, negative = inhibition ([5]; at 57.5 µM (top of the series)) 4.11% | Potency [6] | Potency [7] | Potency [8] | Potency [9]
-7.21%: max response [5, 20]
-3.8%: max response [5, 21]
